# Where “and” joins values, the source holds several entries; their conditions need not be identical. Equal values may be shown once. Inconclusive results are not listed. Calls of active or inactive are those of the source. Unless noted, the limit is not given here; nearly all actives have AC50 up to about 26 µM.
# Assays:
# [1] = liver-stage malaria parasite growth inhibition, primary screen, cell-based, HepG2, luciferase luminescence, HepG2 viability (AID 624349; in the data active = parasite load remaining mostly below about 12%, no sharp cut-off; inactive = mostly above about 10%;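 also: 100% = mean of DMSO negative control wells on the same plate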); conditions: P. berghei liver stage in HepG2, luciferase luminescence, concentration not given here; parasite load remaining: stronger effect = lower value; viability: measured here: HepG2 viability without parasites
# [2] = differential killing of epithelial or mesenchymal cells, primary screen, imaging, PC-3E GFP, TEM4-18 mCherry, co-culture (AID 1345086;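 active = compounds killing one labelled cell type while sparing the other, by normalised counts and ratio limits, not self-fluorescent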;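 as to all read-outs here: cells exposed to compound for 72 h before imaging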;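 as to red/green cell ratio (normalised): normalised mesenchymal count divided by normalised epithelial count so high means epithelial killing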); conditions: imaging cell counts, at 1 µM; for red/green cell ratio (normalised): actives lie on both sides, counts scaled to control wells, 1 = unselective
# [3] = growth inhibition of DIPG glioma cells, dose response, cell-based, SU-DIPG-XVII, MIPE5.0, CellTiter-Glo, qHTS (AID 1347060); conditions: SU-DIPG-XVII viability, CellTiter-Glo ATP luminescence;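 as to AC50: cells exposed to compound for 48 hours before viability readout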
# [4] = growth inhibition of DIPG glioma cells, dose response, cell-based, SU-DIPG-XIII, MIPE5.0, CellTiter-Glo, qHTS (AID 1347064; cut-off not given, nearly all actives have AC50 up to about 23 µM;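 as to AC50: cells exposed to compound for 48 hours before the viability read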); conditions: SU-DIPG-XIII viability, CellTiter-Glo ATP luminescence
# [5] = viability loss in pontine glioma line – cell-based, SU-DIPG-XXV, MIPE5.0, CellTiter-Glo, qHTS, dose response (AID 1347065); conditions: CellTiter-Glo ATP luminescence;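 also: cells exposed to compound for 48 hours before ATP readout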
# [6] = JHH-DIPG-1 glioma cell viability, MIPE5.0 library, CellTiter-Glo luminescence, qHTS (AID 1347067); conditions: JHH-DIPG-1 glioma viability, CellTiter-Glo ATP luminescence;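 also: cells exposed to compound for 48 hours before readout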
# [7] = SU-DIPG-XXV glioma cell viability, MIPE5.0 library, qHTS (AID 1347068; cut-off not given, nearly all actives have IC50 up to about 30 µM;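 as to IC50: cells exposed to compound for 48 hours before viability readout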)
# [8] = sensitizers of A549 cells to miR-34 induction, primary screen, imaging, A549 dox-inducible miR-34, nuclei and caspase counts (AID 1347080;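 active = compounds whose cell count with miR-34 switched on is under 0.7 times the count with it off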); conditions: A549 miR-34 inducible, Hoechst nuclei count, 48 h
# [9] = survival rescue of mitochondrial mutant cells in low glucose, primary screen, MELAS cybrids, Rieske KO mouse fibroblasts, CellTiter-Glo (AID 1508586;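 active = mean z-score across replicates of 1.96 or higher in either the MELAS or the Rieske mutant cell line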;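 also: z relative to plate mean and SD of compound and empty wells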)
# [10] = viability rescue of complex I mutant cybrids, primary screen, cell-based, galactose medium, ATP luminescence (AID 1645843;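 active = z-score of at least 1.8 in each of two replicates, scored against plate mean and spread of sample wells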;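 also: positive z means more ATP and so rescue of galactose-driven cybrid death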); conditions: complex I mutant cybrid cells, 72 h, stronger effect = higher value
# [11] = growth inhibition of DIPG glioma cells, dose response, cell-based, SU-DIPG-XIII, MIPE4.0, CellTiter-Glo, qHTS (AID 1347061; cut-off not given, nearly all actives have AC50 up to about 37 µM;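 also: cells exposed to compound for 48 hours before readout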); conditions: SU-DIPG-XIII viability, CellTiter-Glo ATP luminescence
# [12] = growth inhibition of DIPG glioma cells, dose response, cell-based, SU-DIPG-IV, MIPE4.0, CellTiter-Glo, qHTS (AID 1347063; cut-off not given, nearly all actives have AC50 up to about 30 µM;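 also: compound exposure lasted 48 hours before the viability readout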); conditions: SU-DIPG-IV viability, CellTiter-Glo ATP luminescence
# [13] = SU-DIPG-VI glioma cell viability, MIPE4.0 library, CellTiter-Glo luminescence, qHTS (AID 1347066; cut-off not given, nearly all actives have AC50 up to about 30 µM;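 also: cells exposed to compound for 48 hours before readout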); conditions: CellTiter-Glo ATP luminescence
# [14] = target: NAD(+) hydrolase SARM1 (Homo sapiens) (UniProt Q6SZW1); assay: SARM1 TIR NADase inhibitors, cell lysate, NAD-Glo luminescence (AID 1508614;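 active = compound whose remaining NAD level is above about 45 nM, limit read from the data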;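 also: higher remaining NAD means stronger inhibition of SARM1 NADase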); conditions: SAM-TIR HEK293T lysate NADase, at 1 µM, stronger effect = higher value
# Chain of NAD(+) hydrolase SARM1 (Homo sapiens) (Q6SZW1 whole entry, looked up): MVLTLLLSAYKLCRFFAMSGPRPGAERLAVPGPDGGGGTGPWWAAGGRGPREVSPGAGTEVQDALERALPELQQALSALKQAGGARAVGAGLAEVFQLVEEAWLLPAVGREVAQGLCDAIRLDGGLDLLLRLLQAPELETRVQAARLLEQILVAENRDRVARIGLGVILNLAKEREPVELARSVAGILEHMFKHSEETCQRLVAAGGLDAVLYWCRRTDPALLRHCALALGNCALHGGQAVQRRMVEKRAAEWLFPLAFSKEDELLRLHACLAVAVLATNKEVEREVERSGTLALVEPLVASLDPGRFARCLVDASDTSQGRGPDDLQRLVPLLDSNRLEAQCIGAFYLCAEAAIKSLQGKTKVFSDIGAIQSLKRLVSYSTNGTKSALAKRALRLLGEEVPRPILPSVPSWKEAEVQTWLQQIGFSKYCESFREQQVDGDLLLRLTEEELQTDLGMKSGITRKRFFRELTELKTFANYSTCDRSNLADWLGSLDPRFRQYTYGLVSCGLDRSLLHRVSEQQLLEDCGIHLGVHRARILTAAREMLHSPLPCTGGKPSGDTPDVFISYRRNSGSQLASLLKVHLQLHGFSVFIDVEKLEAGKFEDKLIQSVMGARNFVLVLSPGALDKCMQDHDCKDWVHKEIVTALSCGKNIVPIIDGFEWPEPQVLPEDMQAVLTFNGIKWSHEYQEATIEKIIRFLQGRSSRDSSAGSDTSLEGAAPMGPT
# [15] = growth inhibition of DIPG glioma cells, dose response, cell-based, JHH-DIPG-1, MIPE4.0, CellTiter-Glo, qHTS (AID 1347062; cut-off not given, nearly all actives have AC50 up to about 27 µM;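 also: cells exposed to compound for two days before readout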); conditions: JHH-DIPG-1 viability, CellTiter-Glo ATP luminescence
# [16] = measured here: epithelial PC-3E GFP cell survival
# [17] = measured here: mesenchymal TEM4-18 mCherry cell survival
# [18] = stronger effect = lower value, cell number ratio, induced over uninduced
# [19] = measured here: relative caspase fold change +Dox/-Dox
# [20] = measured here: total cells with miR-34 induction, stronger effect = lower value
# [21] = measured here: total cells without miR-34 induction
structure (smiles),measurement,setting,value
CC[C@]1(O)CC2CN(CCc3c([nH]c4ccccc34)[C@@](C(=O)OC)(c3cc4c(cc3OC)N(C)[C@H]3[C@@](O)(C(=O)OC)[C@H](OC(C)=O)[C@]5(CC)C=CCN6CC[C@]43[C@@H]65)C2)C1 (stereo partly drawn),parasite load remaining,[1],45.7% (inactive) and 54.9% (inactive)
same,viability,[1],113% and 91%
same,red/green cell ratio (normalised),[2],1.24 (inactive)
same,normalised cell number,[2]; [16],0.16
same,normalised cell number,[2]; [17],0.2
same,AC50,[3],0.0209 µM (active)
same,AC50,[4],0.0833 µM (active)
same,AC50,[5],0.0148 µM (active)
same,AC50,[6],0.0468 µM (active)
same,IC50,[7],3.32 µM (active)
same,fold change,[8]; [18],1.13 (inactive) and 1.04 (inactive)
same,fold change,[8]; [19],2.66 and 1.23
same,cell count,[8]; [20],1730 and 1930
same,cell count,[8]; [21],1530 and 1860
same,z-score,"[9]; MELAS cybrid survival, CellTiter-Glo 48 h, stronger effect = higher value",-2.11 (inactive)
same,z-score,"[9]; Rieske KO mouse fibroblast survival, CellTiter-Glo 72 h",1.21
same,z-score,[10],-1.85 (inactive)
COC(=O)/C=C/C(=O)OC,red/green cell ratio (normalised),[2],1.23 (inactive)
same,normalised cell number,[2]; [16],0.84
same,normalised cell number,[2]; [17],1.04
same,outcome,[3],inactive
same,AC50,[11],14.8 µM (active)
same,AC50,[12],0.935 µM (active)
same,outcome,[4],inactive
same,outcome,[5],inactive
same,outcome,[13],inactive
same,outcome,[6],inactive
same,outcome,[7],inactive
same,fold change,[8]; [18],0.976 (inactive)
same,fold change,[8]; [19],1.01
same,cell count,[8]; [20],7550
same,cell count,[8]; [21],7740
same,remaining NAD,[14],10 nM (inactive)
C#C[C@]1(O)CCC2C3CCc4cc(OC5CCCC5)ccc4C3CC[C@@]21C (stereo partly drawn),red/green cell ratio (normalised),[2],0.98 (inactive)
same,normalised cell number,[2]; [16],1.02
same,normalised cell number,[2]; [17],1
same,fold change,[8]; [18],0.818 (inactive)
same,fold change,[8]; [19],0.977
same,cell count,[8]; [20],4740
same,cell count,[8]; [21],5800
COc1ccc2nc3cc(Cl)ccc3c(Nc3cc(CN4CCCC4)c(O)c(CN4CCCC4)c3)c2n1,red/green cell ratio (normalised),[2],1.19 (inactive)
same,normalised cell number,[2]; [16],0.83
same,normalised cell number,[2]; [17],0.98
same,AC50,[3],9.34 µM (active)
same,outcome,[11],inactive
same,AC50,[15],20.9 µM (active)
same,AC50,[4],13.2 µM (active)
same,AC50,[5],7.42 µM (active)
same,outcome,[13],inactive
same,AC50,[6],11.8 µM (active)
same,IC50,[7],10.5 µM (active)
same,fold change,[8]; [18],1.01 (inactive)
same,fold change,[8]; [19],0.832
same,cell count,[8]; [20],2320
same,cell count,[8]; [21],2290
same,remaining NAD,[14],10 nM (inactive)
CC1(C)S[C@@H]2[C@H](NC(=O)[C@H](C(=O)O)c3cccs3)C(=O)N2[C@H]1C(=O)O,red/green cell ratio (normalised),[2],0.96 (inactive)
same,normalised cell number,[2]; [16],1.05
same,normalised cell number,[2]; [17],1.01
same,fold change,[8]; [18],0.949 (inactive)
same,fold change,[8]; [19],0.673
same,cell count,[8]; [20],9210
same,cell count,[8]; [21],9700

# — PubChem BioAssay
